# From PubChem BioAssay
# For part of these data: Measured potencies and affinities stand elsewhere. The source made the active and inactive calls. Unless noted, the rule behind the calls is not given here.
# How the values were obtained:
# [1] = antimalarial activity against Dd2 strain (AID 2302;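 active = growth inhibition above 50% at the single 2 µM test dose, taken to imply half-maximal potency below 2 µM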;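 note: 0% = DMSO untreated growth and 100% = chloroquine plus artemisinin killed control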); settings: P. falciparum Dd2 in RBCs, LDH growth readout, 72 h; at 2 µM; stronger effect = higher value
# [2] = HepG2 cytotoxicity, primary screen, cytotoxicity control for P. falciparum antimalarial project, cell-based, ATP luminescence (AID 2303;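 active = inhibition above 50%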;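 note: 0% = DMSO wells and 100% = digitonin-killed cells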); settings: HepG2 viability, 24-48 h, at 10 µM, stronger effect = higher value
# [3] = biological target: L-lactate dehydrogenase (Plasmodium falciparum (isolate CDC / Honduras)) (UniProt Q27743); test: PfLDH activity inhibition – cell lysate, 3D7 strain, counter-screen for P. falciparum growth inhibition project (AID 2304);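 note: 0% = vehicle and 100% = reference inhibitor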; settings: P. falciparum 3D7 crude extract, LDH APAD/NBT absorbance; at 2 µM; stronger effect = higher value
# Sequence of L-lactate dehydrogenase (Plasmodium falciparum (isolate CDC / Honduras)) (Q27743 whole entry, looked up): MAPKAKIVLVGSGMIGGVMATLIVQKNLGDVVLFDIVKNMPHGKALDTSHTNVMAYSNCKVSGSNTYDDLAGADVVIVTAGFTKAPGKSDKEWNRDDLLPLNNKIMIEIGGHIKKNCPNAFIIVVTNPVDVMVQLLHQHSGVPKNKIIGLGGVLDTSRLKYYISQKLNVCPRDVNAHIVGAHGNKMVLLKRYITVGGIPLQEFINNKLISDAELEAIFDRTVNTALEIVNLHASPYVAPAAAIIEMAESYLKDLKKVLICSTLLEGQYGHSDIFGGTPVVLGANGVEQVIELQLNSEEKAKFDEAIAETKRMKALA
# [4] = inhibition of 3D7 malaria parasite growth – strain 3D7 (AID 2306);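 note: 0% = DMSO wells and 100% = chloroquine plus artemisinin control wells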; settings: P. falciparum 3D7 erythrocytic growth, LDH absorbance, 72 h; at 2 µM; stronger effect = higher value
# [5] = biological target: Calcium-dependent protein kinase 1 (Plasmodium falciparum (isolate 3D7)) (UniProt P62344); test: PfCDPK1 kinase inhibitors, biochemical, TCAMS library (AID 1159585; cut-off not given, nearly all actives have IC50 up to about 0.98 µM;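 note: inhibitors leave more ATP so luminescence rises with inhibition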); settings: recombinant PfCDPK1, Kinase-Glo ATP depletion luminescence
# Sequence of Calcium-dependent protein kinase 1 (Plasmodium falciparum (isolate 3D7)) (P62344 whole entry, looked up): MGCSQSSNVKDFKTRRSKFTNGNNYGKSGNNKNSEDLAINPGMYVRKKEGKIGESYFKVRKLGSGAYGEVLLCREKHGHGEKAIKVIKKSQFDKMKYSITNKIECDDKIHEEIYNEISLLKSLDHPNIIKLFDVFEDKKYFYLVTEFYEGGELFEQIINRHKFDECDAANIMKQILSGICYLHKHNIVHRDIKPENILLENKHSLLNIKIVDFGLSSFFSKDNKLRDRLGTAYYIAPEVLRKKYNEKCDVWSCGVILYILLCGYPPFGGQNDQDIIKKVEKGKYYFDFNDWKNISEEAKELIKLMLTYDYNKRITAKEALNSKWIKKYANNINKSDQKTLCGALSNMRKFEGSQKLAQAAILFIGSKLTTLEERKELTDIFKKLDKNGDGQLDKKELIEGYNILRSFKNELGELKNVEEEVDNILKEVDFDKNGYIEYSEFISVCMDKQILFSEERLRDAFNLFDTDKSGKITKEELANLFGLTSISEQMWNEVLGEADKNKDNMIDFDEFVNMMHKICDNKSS
# [6] = biological target: Plasmodium falciparum protein kinase 6 (PK6, PF3D7_1337100) (UniProt Q8IDW1); test: PfPK6 kinase inhibitors, biochemical, TCAMS library (AID 1159586); settings: recombinant PfPK6, Kinase-Glo ATP depletion luminescence
# Sequence of Plasmodium falciparum protein kinase 6 (PK6, PF3D7_1337100) (Q8IDW1 1-305): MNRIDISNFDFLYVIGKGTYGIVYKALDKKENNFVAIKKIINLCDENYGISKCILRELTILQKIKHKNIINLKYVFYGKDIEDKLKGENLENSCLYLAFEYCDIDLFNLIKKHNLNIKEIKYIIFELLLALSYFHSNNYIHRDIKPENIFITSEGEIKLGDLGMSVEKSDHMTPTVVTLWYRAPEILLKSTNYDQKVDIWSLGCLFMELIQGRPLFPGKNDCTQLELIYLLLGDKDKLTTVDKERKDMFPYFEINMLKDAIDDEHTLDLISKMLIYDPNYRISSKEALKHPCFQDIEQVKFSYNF
# [7] = biological target: Protein kinase 7 (PK7), Plasmodium falciparum 3D7 (PF3D7_0213400) (UniProt Q7YTF7); test: inhibition of Plasmodium PK7 catalytic activity – biochemical, TCAMS antimalarial set, Kinase-Glo luminescence (AID 1159587); settings: recombinant PfPK7, Kinase-Glo ATP depletion luminescence
# Sequence of Protein kinase 7 (PK7), Plasmodium falciparum 3D7 (PF3D7_0213400) (Q7YTF7 1-343): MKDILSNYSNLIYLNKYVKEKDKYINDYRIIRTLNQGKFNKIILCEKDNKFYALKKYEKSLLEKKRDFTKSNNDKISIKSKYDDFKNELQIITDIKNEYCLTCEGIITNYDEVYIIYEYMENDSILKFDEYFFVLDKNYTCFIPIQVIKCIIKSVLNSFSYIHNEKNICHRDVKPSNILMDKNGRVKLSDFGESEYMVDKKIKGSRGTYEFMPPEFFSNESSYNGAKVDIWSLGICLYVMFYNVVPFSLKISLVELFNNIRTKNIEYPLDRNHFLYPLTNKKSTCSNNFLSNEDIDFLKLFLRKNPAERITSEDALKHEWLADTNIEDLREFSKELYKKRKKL
# [8] = biological target: Calcium-dependent protein kinase 4 (Plasmodium falciparum (isolate 3D7)) (UniProt Q8IBS5); test: PfCDPK4 kinase inhibitors, biochemical, TCAMS library (AID 1159588; cut-off not given, nearly all actives have IC50 up to about 0.91 µM); settings: recombinant PfCDPK4, Kinase-Glo ATP depletion luminescence
# Sequence of Calcium-dependent protein kinase 4 (Plasmodium falciparum (isolate 3D7)) (Q8IBS5 whole entry, looked up): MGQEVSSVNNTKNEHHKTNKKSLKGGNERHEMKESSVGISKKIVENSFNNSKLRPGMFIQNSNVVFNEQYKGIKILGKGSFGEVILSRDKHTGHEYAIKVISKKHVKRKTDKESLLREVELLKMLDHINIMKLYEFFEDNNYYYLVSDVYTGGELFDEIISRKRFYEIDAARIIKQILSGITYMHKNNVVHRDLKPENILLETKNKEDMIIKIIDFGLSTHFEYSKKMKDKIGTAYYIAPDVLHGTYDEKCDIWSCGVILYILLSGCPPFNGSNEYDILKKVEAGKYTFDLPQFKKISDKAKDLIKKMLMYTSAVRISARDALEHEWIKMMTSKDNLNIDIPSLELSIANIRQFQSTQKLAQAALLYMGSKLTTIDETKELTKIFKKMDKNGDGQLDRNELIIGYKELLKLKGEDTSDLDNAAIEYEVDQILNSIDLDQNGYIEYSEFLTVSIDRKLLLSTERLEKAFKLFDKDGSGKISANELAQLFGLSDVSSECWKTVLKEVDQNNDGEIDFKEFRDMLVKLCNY
SMILES,growth inhibition [1],inhibition [2],inhibition [3],growth inhibition [4],outcome [5],outcome [6],outcome [7],outcome [8]
CN1CCN(CC(=O)Nc2cccc(-c3cccc(-c4nc5ccc(C(F)(F)F)cc5[nH]4)c3)c2)CC1,98% (active),26% (inactive),4% (inactive),101% (active),inactive,inactive,inactive,inactive
CCOc1c(CNCCCNc2cc(=O)c3ccccc3[nH]2)cc(I)cc1C(C)(C)C,89% (active),17% (inactive),-4% (inactive),102% (active),inactive,inactive,inactive,inactive
CC(C)C(NC(=O)Cc1cccc2ccccc12)C(=O)Nc1cccc(C#N)c1 (configuration not stated),91% (active),-3% (inactive),0% (inactive),92% (active),inactive,inactive,inactive,inactive
O=C(NCCCCN1CCC(c2ccc(-c3ccco3)cc2)CC1)c1ccc(NC(=O)c2ccc(Cl)cc2)cc1,97% (active),26% (inactive),6% (inactive),100% (active),inactive,inactive,inactive,inactive
C(=NNc1ccnc2ccccc12)c1ccncc1,27% (inactive),7% (inactive),-2% (inactive),95% (active),inactive,inactive,inactive,inactive
O=C(Cc1cccc(Cl)c1)Nc1cccc(-c2c[nH]c3nc(Nc4ccccc4)ncc23)c1,70% (active),5% (inactive),-2% (inactive),99% (active),inactive,inactive,inactive,inactive
N=C(N)c1ccc(Oc2ccc(C(=N)N)cc2)cc1,85% (active),18% (inactive),-3% (inactive),92% (active),inactive,inactive,inactive,inactive
COc1cc2ccccc2c(CNCCCCCCNCc2c(OC)c(OC)cc3ccccc23)c1OC,89% (active),100% (active),-4% (inactive),95% (active),inactive,inactive,inactive,inactive
C[C@H](CNc1ccnc(Nc2ccc3[nH]c(=O)[nH]c3c2)n1)c1ccccc1,-5% (inactive),61% (active),-2% (inactive),100% (active),inactive,inactive,inactive,inactive
Cc1c(Cc2ccc(F)cc2)c(Cl)nc2nc(N)nc(N)c12,1% (inactive),66% (active),-2% (inactive),92% (active),inactive,inactive,inactive,inactive
Cc1ccc2[nH]c(-c3ccc(C(=O)NCc4ccc(Cl)c(Cl)c4)cc3)nc2c1C,26% (inactive),19% (inactive),5% (inactive),96% (active),inactive,inactive,inactive,inactive
CN(C)CCN(C)Cc1ccc(-c2ccc3c(Nc4ccc(F)cc4Cl)ccnc3c2)o1,100% (active),31% (inactive),5% (inactive),101% (active),inactive,inactive,inactive,inactive
COc1cccc(CC(=O)N2CCC(n3c(C)nc4ccc(F)cc43)CC2)c1,99% (active),-8% (inactive),-3% (inactive),100% (active),inactive,inactive,inactive,inactive
O=C(Nc1ccc(OC2CCN(Cc3ccsc3)C2)c(Cl)c1)c1ccc(F)cc1 (configuration not stated),73% (active),-3% (inactive),-8% (inactive),89% (active),inactive,inactive,inactive,inactive
CCCNCc1ccc(-c2ccc(CN(CCOC)C(=O)CCC(=O)c3ccc(OC)c(F)c3)cc2)nc1,47% (inactive),13% (inactive),-7% (inactive),100% (active),inactive,inactive,inactive,inactive
Cc1cc(Nc2nc(NCc3cccnc3)nc3ccccc23)n[nH]1,33% (inactive),11% (inactive),1% (inactive),101% (active),inactive,inactive,inactive,inactive
CN(Cc1ccc(NC(=O)CCC2CCN(C(=O)/C=C/c3ccc(Cl)c(Cl)c3)CC2)cc1)C1CCOCC1,2% (inactive),10% (inactive),0% (inactive),94% (active),inactive,inactive,inactive,inactive
Cc1cc(Nc2ccc(Oc3ccc(Cl)cc3)cc2)nc(N)n1,71% (active),49% (inactive),7% (inactive),101% (active),inactive,inactive,inactive,inactive
OC[C@H]1CCCN1CC#Cc1cc2c(Nc3ccc(OCc4cccc(F)c4)c(Cl)c3)ncnc2s1,6% (inactive),13% (inactive),-2% (inactive),89% (active),inactive,inactive,inactive,inactive
NC(=O)c1ccccc1OCC(=O)Nc1cccc(-c2cccc(-c3nc4ccccc4[nH]3)c2)c1,46% (inactive),23% (inactive),3% (inactive),88% (active),inactive,inactive,inactive,inactive

SMILES,growth inhibition [1],inhibition [2],inhibition [3],growth inhibition [4],outcome [5],outcome [6],outcome [7],outcome [8]
O=C1COc2ccc(S(=O)(=O)N3CCC[C@@H]3CCN3CCC(c4c[nH]c5cnccc45)CC3)cc2N1,6% (inactive),-8% (inactive),1% (inactive),101% (active),inactive,inactive,inactive,inactive
Clc1ccc(OCCC2CCN(CCCCCCCN3CCC(CCOc4ccc(Cl)c(Cl)c4)CC3)CC2)cc1Cl,82% (active),100% (active),-5% (inactive),99% (active),inactive,inactive,inactive,inactive
c1cncc(NCc2ccc(-c3cc4ccncc4cc3OC3CCNCC3)s2)c1,19% (inactive),4% (inactive),2% (inactive),100% (active),inactive,inactive,inactive,inactive
COc1ccc2nccc([C@@H](O)CN3CCC(NC(=O)C(c4cc5ccccc5o4)N4CCN(c5ccccc5)CC4)CC3)c2c1 (some centres not stated),99% (active),19% (inactive),-2% (inactive),99% (active),inactive,inactive,inactive,inactive
CCC(Cc1ccccc1)c1cc(O)c(Cc2ccc(-c3ccccc3)cc2)c(=O)o1 (configuration not stated),-3% (inactive),3% (inactive),-1% (inactive),89% (active),inactive,inactive,inactive,inactive
CCCC(C(=O)OCCN(CC)CC)(c1ccc(Cl)cc1)c1ccc(Cl)cc1,87% (active),7% (inactive),2% (inactive),91% (active),inactive,inactive,inactive,inactive
CCn1c(SCc2ccccc2)nc2c1c(=O)[nH]c(=O)n2C,30% (inactive),1% (inactive),-1% (inactive),96% (active),inactive,inactive,inactive,inactive
c1ccc(C(c2cccs2)N2CCN(Cc3ccc(OCCCN4CCCCC4)cc3)CC2)cc1 (configuration not stated),14% (inactive),41% (inactive),2% (inactive),91% (active),inactive,inactive,inactive,inactive
Cc1ccc2[nH]c(C)c(Br)c(=O)c2c1,84% (active),-4% (inactive),-5% (inactive),95% (active),inactive,inactive,inactive,inactive
O=C(NC1CC1)c1ccc(N2CCC(COc3cccc(F)c3)CC2)nc1,88% (active),0% (inactive),4% (inactive),89% (active),inactive,inactive,inactive,inactive
NC(=NCCc1ccc(Cl)cc1)c1ccc(Cl)c(Cl)c1,42% (inactive),43% (inactive),-1% (inactive),100% (active),inactive,inactive,inactive,inactive
CCCNC(=O)c1cncc(-c2ccc(CNCCCc3ccccc3)cc2)c1,29% (inactive),-13% (inactive),0% (inactive),101% (active),inactive,inactive,inactive,inactive
CC(C)N1CCN(C(=O)c2ccc(CNCCCN3CCN(c4cccc(Cl)c4Cl)CC3)o2)CC1,36% (inactive),41% (inactive),1% (inactive),98% (active),inactive,inactive,inactive,inactive
O=S(=O)(NCCN1CCCC1)c1ccc(-c2cccc(CNC3Cc4ccccc4C3)c2)cc1F,62% (active),41% (inactive),-1% (inactive),98% (active),inactive,inactive,inactive,inactive
CC(Cc1ccc(C(=O)Nc2ccc(CC(C)NCCc3cccc(Cl)c3)cc2)cc1)NCCc1ccc(C(F)(F)F)cc1 (configuration not stated),88% (active),98% (active),-4% (inactive),101% (active),inactive,inactive,inactive,inactive
CC(C)(C)c1nn(-c2ccccc2)c2[nH]c(=O)c(CNCc3ccc4c(c3)OCO4)cc12,32% (inactive),1% (inactive),3% (inactive),92% (active),inactive,inactive,inactive,inactive
O=C(Nc1cccc(CN2CCN(C(=O)c3cccs3)CC2)c1)c1cccs1,91% (active),-2% (inactive),3% (inactive),95% (active),inactive,inactive,inactive,inactive
CC(C)n1cc2c(ccc3nc(N)nc(N)c32)n1,-2% (inactive),65% (active),1% (inactive),92% (active),inactive,inactive,inactive,inactive
CCNC(=O)NC1CCN(Cc2c(-c3cccs3)nc3ccccc3c2C(=O)N[C@@H](C)C2CCCCC2)CC1,96% (active),-1% (inactive),-2% (inactive),95% (active),inactive,inactive,inactive,inactive
